Whole data set: some 16,000 sequences, median “rpm ratio (pull-down/input)” near 0.94, cut for the highest 2% near 1.7. Many of the other results were omitted from the sample, so the highest values are more common in it than they were.

The text below walks through data of article PMC12820563, “FoxP3 forms a head-to-head dimer in vivo and stabilizes its multimerization on adjacent microsatellites”.

The target of this experiment is T1, MBP-FoxP1dN (Mus musculus, UniProt P58462 326-579).
T1 sequence: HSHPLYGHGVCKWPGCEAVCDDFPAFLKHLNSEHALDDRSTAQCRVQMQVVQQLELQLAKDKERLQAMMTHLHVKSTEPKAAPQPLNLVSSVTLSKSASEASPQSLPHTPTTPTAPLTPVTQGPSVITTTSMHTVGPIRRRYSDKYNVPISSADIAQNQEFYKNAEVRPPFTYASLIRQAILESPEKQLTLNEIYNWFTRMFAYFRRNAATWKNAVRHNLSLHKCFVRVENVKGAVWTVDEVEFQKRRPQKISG
The experiment in a line: PD-seq (MBP pull-down with sequencing); 20 mM Tris-HCl pH 7.5, 100 mM NaCl, 1.5 mM MgCl2, 0.4 uM protein, 0.1 uM dsDNA library, 30 min, room temperature, amylose pull-down; high values mean tight binding. Particulars: protein: recombinant; tags: His6-MBP; chain copies: 2; dsDNA, one strand shown. Put shortly: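 Mouse FoxP3 or FoxP1 fragment lacking the N-terminus, His6-MBP-tagged and expressed in E. coli, was incubated at 0.4 µM with 0.1 µM Klenow-filled degenerate double-stranded DNA library for 30 min at room temperature in Tris pH 7.5 buffer with NaCl and MgCl2. Complexes captured on amylose resin were washed three times and their DNA sequenced on Illumina. Binding is reads-per-million enrichment of pull-down over input, replicates pooled.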
As for “GATGATTGTTCTCCCAGCTGATGAATTTTTGCTTTCGAGTAAACAAATTTTCCTAATCTTTCTGTTCAAGCGCCATCTAC”, the binding signal was 1.83 RPM ratio (pull-down/input).

For the sequence “GATGATTGTTCTCCCAGCTGATGAATTTTGCTTATCGAGTAAACAAATTTTCCTAATCTTTCTGTTCAAGCGCCATCTAC”, the binding signal is 2.09 RPM ratio (pull-down/input).

On to “GATGATTGTTCTCCCAGCTGATGAATTGTATTAATCGAGTAAACAAATTTTCCTAATCTTTCTGTTCAAGCGCCATCTAC”, for which the binding signal is 1.24 RPM ratio (pull-down/input).

For the sequence “GATGATTGTTCTCCCAGCTGATGAATTTGTTGTCTCGAGTAAACAAATTTTCCTAATCTTTCTGTTCAAGCGCCATCTAC”, the binding signal is 2.42 RPM ratio (pull-down/input).

Regarding “GATGATTGTTCTCCCAGCTGATGAATTGTCACATTCGAGTAAACAAATTTTCCTAATCTTTCTGTTCAAGCGCCATCTAC”, the binding signal was 1.2 RPM ratio (pull-down/input).

In the case of “GATGATTGTTCTCCCAGCTGATGAATTGATGATCTCGAGTAAACAAATTTTCCTAATCTTTCTGTTCAAGCGCCATCTAC”, the binding signal is 0.99 RPM ratio (pull-down/input).

Regarding “GATGATTGTTCTCCCAGCTGATGAATTGCATCATTCGAGTAAACAAATTTTCCTAATCTTTCTGTTCAAGCGCCATCTAC”, the binding signal is 1.84 RPM ratio (pull-down/input).

In the case of “GATGATTGTTCTCCCAGCTGATGAATTTGGTACGTCGAGTAAACAAATTTTCCTAATCTTTCTGTTCAAGCGCCATCTAC”, the binding signal was 0.997 RPM ratio (pull-down/input).

Consider “GATGATTGTTCTCCCAGCTGATGAATTATGATGTTCGAGTAAACAAATTTTCCTAATCTTTCTGTTCAAGCGCCATCTAC”, for which the binding signal was 1.22 RPM ratio (pull-down/input).

As to “GATGATTGTTCTCCCAGCTGATGAATTGCGGCAGTCGAGTAAACAAATTTTCCTAATCTTTCTGTTCAAGCGCCATCTAC”, the binding signal was 0.919 RPM ratio (pull-down/input).

Take “GATGATTGTTCTCCCAGCTGATGAATTACACACATCGAGTAAACAAATTTTCCTAATCTTTCTGTTCAAGCGCCATCTAC”: the binding signal was 1.48 RPM ratio (pull-down/input).

With “GATGATTGTTCTCCCAGCTGATGAATTTGCTGTGTCGAGTAAACAAATTTTCCTAATCTTTCTGTTCAAGCGCCATCTAC”, the binding signal was 1.14 RPM ratio (pull-down/input).

On to “GATGATTGTTCTCCCAGCTGATGAATTTTGATTATCGAGTAAACAAATTTTCCTAATCTTTCTGTTCAAGCGCCATCTAC”, for which the binding signal is 1.79 RPM ratio (pull-down/input).

As for “GATGATTGTTCTCCCAGCTGATGAATTGGAAGCGTCGAGTAAACAAATTTTCCTAATCTTTCTGTTCAAGCGCCATCTAC”, the binding signal is 0.893 RPM ratio (pull-down/input).

“GATGATTGTTCTCCCAGCTGATGAATTAATTATTTCGAGTAAACAAATTTTCCTAATCTTTCTGTTCAAGCGCCATCTAC”: the binding signal was 1.12 RPM ratio (pull-down/input).

With “GATGATTGTTCTCCCAGCTGATGAATTGTGTACCTCGAGTAAACAAATTTTCCTAATCTTTCTGTTCAAGCGCCATCTAC”, the binding signal was 1.6 RPM ratio (pull-down/input).

Take “GATGATTGTTCTCCCAGCTGATGAATTAATTTCCTCGAGTAAACAAATTTTCCTAATCTTTCTGTTCAAGCGCCATCTAC”: the binding signal is 0.884 RPM ratio (pull-down/input).

“GATGATTGTTCTCCCAGCTGATGAATTTTTGTGGTCGAGTAAACAAATTTTCCTAATCTTTCTGTTCAAGCGCCATCTAC”: the binding signal was 1.23 RPM ratio (pull-down/input).

Consider “GATGATTGTTCTCCCAGCTGATGAATTGTCATTATCGAGTAAACAAATTTTCCTAATCTTTCTGTTCAAGCGCCATCTAC”, for which the binding signal was 1.31 RPM ratio (pull-down/input).

Take “GATGATTGTTCTCCCAGCTGATGAATTCAGCACATCGAGTAAACAAATTTTCCTAATCTTTCTGTTCAAGCGCCATCTAC”: the binding signal is 0.96 RPM ratio (pull-down/input).

Regarding “GATGATTGTTCTCCCAGCTGATGAATTTGTGTACTCGAGTAAACAAATTTTCCTAATCTTTCTGTTCAAGCGCCATCTAC”, the binding signal is 2.09 RPM ratio (pull-down/input).

Turning to “GATGATTGTTCTCCCAGCTGATGAATTTTTGTAATCGAGTAAACAAATTTTCCTAATCTTTCTGTTCAAGCGCCATCTAC”, the binding signal is 1.78 RPM ratio (pull-down/input).

As for “GATGATTGTTCTCCCAGCTGATGAATTATATGTATCGAGTAAACAAATTTTCCTAATCTTTCTGTTCAAGCGCCATCTAC”, the binding signal is 1.41 RPM ratio (pull-down/input).

As to “GATGATTGTTCTCCCAGCTGATGAATTGCTTAGGTCGAGTAAACAAATTTTCCTAATCTTTCTGTTCAAGCGCCATCTAC”, the binding signal was 1.02 RPM ratio (pull-down/input).

For the sequence “GATGATTGTTCTCCCAGCTGATGAATTCAATGCGTCGAGTAAACAAATTTTCCTAATCTTTCTGTTCAAGCGCCATCTAC”, the binding signal was 1.05 RPM ratio (pull-down/input).

Take “GATGATTGTTCTCCCAGCTGATGAATTAACGAAGTCGAGTAAACAAATTTTCCTAATCTTTCTGTTCAAGCGCCATCTAC”: the binding signal is 0.89 RPM ratio (pull-down/input).

For the sequence “GATGATTGTTCTCCCAGCTGATGAATTGCTGTTTTCGAGTAAACAAATTTTCCTAATCTTTCTGTTCAAGCGCCATCTAC”, the binding signal is 2.45 RPM ratio (pull-down/input).

As to “GATGATTGTTCTCCCAGCTGATGAATTGGGGCGGTCGAGTAAACAAATTTTCCTAATCTTTCTGTTCAAGCGCCATCTAC”, the binding signal is 0.782 RPM ratio (pull-down/input).

In the case of “GATGATTGTTCTCCCAGCTGATGAATTCACGCTGTCGAGTAAACAAATTTTCCTAATCTTTCTGTTCAAGCGCCATCTAC”, the binding signal was 0.895 RPM ratio (pull-down/input).

“GATGATTGTTCTCCCAGCTGATGAATTTTGGTTATCGAGTAAACAAATTTTCCTAATCTTTCTGTTCAAGCGCCATCTAC”: the binding signal was 1.17 RPM ratio (pull-down/input).

“GATGATTGTTCTCCCAGCTGATGAATTAGTGCAGTCGAGTAAACAAATTTTCCTAATCTTTCTGTTCAAGCGCCATCTAC”: the binding signal is 0.937 RPM ratio (pull-down/input).

For “GATGATTGTTCTCCCAGCTGATGAATTTGATTGCTCGAGTAAACAAATTTTCCTAATCTTTCTGTTCAAGCGCCATCTAC”, the binding signal was 1.16 RPM ratio (pull-down/input).
